Hit rate of the full screen: of about 190,000 compounds, about 270 (0.14%) were called active. Not shown: some 2% with an inconclusive outcome. Only a selection was taken, and actives are over-represented in it overall. Values without a mark were called inactive.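 Rule for the calls: active = GTP binding activity at least 20% away from the 100% baseline, either lowered as inhibitor or raised as activator; inconclusive = flagged as likely green fluorescent, judged across all proteins in the well; inactive = the rest.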

In the assay the target is GTPase HRas (Homo sapiens) (UniProt P01112). The experiment in a line: HRas wt fluorescent GTP binding changes, either direction – biochemical, wildtype, bead-based flow cytometry, multiplex, primary screen (AID 759).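 Note: 0% = unlabeled GTP competition control and 100% = no-compound control.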 To be noted: GST-Ras wt beads, Bodipy-FL-GTP binding, at 10 µM, actives lie on both sides. (Flow cytometry measures light scatter and fluorescence of single cells or particles in a stream.)
GTPase HRas (Homo sapiens), sequence (P01112 whole entry, looked up): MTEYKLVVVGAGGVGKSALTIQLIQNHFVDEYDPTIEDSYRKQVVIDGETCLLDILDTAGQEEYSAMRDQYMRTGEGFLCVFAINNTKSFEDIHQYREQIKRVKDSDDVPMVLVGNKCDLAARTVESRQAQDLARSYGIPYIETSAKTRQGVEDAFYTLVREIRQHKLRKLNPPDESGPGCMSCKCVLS
Turning to `COc1cccc(NCCC(=O)c2cccc([N+](=O)[O-])c2)c1`, the GTP binding activity was 97%.

As for `CCOC(=O)C1CCCN(C(=O)/C=C/c2ccc(OC)cc2)C1` (stereo unspecified), the GTP binding activity is 91%.

Turning to `O=S(=O)(Nc1ncccn1)c1ccc(NS(=O)(=O)c2cccc(Cl)c2Cl)cc1`, the GTP binding activity was 96%.

With `COCCN(CCOC)S(=O)(=O)c1ccc(C(=O)Nc2nc3c(s2)CCc2ccccc2-3)cc1`, the GTP binding activity is 104%.

On to `CN(C)C(=O)CSc1n[nH]c(-c2ccco2)n1`, for which the GTP binding activity is 94%.

`CCOC(=O)c1ccc(N/C(=N/S(=O)(=O)c2ccccc2)c2ccccc2)cc1`: the GTP binding activity was 97%.

As for `CCNC(=O)CC1C(=O)N(c2ccc(F)cc2)C(=O)N1Cc1cccs1` (stereo unspecified), the GTP binding activity is 100%.

In the case of `NS(=O)(=O)c1ccc(NC(=S)NNC(=O)c2cccs2)cc1`, the GTP binding activity is 97%.

Take `O=C(CNCc1ccc(Cl)cc1)Nc1cccc(C(=O)O)c1`: the GTP binding activity was 95%.

For `COc1cc(/C=N/Nc2ccc(C)cc2)cc(Br)c1O`, the GTP binding activity is 96%.

As to `CCCSc1nc2[nH]ncc2c(=O)[nH]1`, the GTP binding activity was 101%.

Regarding `Cc1ccc(NC(=S)N(CCN(C)C)Cc2cccs2)cc1C`, the GTP binding activity is 93%.

Turning to `CCOCCCNCc1ccc(OCc2ccc(F)cc2)c(OC)c1`, the GTP binding activity is 97%.

Consider `CC(=O)c1sc(NC(=O)C2=NN(c3ccccc3)C(=O)CC2)nc1C`, for which the GTP binding activity was 98%.

With `COc1ccc(OCC(=O)NNC(=O)c2cccc(C)c2)cc1`, the GTP binding activity was 97%.

Regarding `COc1ccc(C(=O)NC(=S)Nc2ccc(Cl)cn2)cc1OC`, the GTP binding activity was 99%.

With `COc1ccc(C(=O)NC(Cc2ccc(OC(=O)c3ccc(OC)cc3)cc2)C(=O)O)cc1` (stereo unspecified), the GTP binding activity is 90%.

For `COC(=O)C1=C(C)NC(=O)/C1=C/c1ccc(CNS(=O)(=O)c2ccc(C)cc2)o1`, the GTP binding activity was 97%.

Consider `Cc1cccn2c(CN(C)C3CCCc4ccccc43)c(C(=O)N3CCOCC3)nc12` (stereo unspecified), for which the GTP binding activity was 98%.

Take `O=C(N/N=C/c1ccc([N+](=O)[O-])o1)c1cccc(S(=O)(=O)N2CCOCC2)c1`: the GTP binding activity was 96%.

Regarding `CC(C)(O)C#Cc1ncc(C(F)(F)F)cc1Cl`, the GTP binding activity is 98%.

In the case of `C=CCN(CC=C)S(=O)(=O)c1ccc(C(=O)Nc2nc3c(s2)CCc2ccccc2-3)cc1`, the GTP binding activity was 32% (active).

Take `CCCCn1c(N)c(N(CC)C(=O)/C=C/c2ccco2)c(=O)[nH]c1=O`: the GTP binding activity was 99%.

`CN(C)c1ccc(NC(=O)CSc2n[nH]c(-c3ccco3)n2)cc1`: the GTP binding activity is 94%.

On to `C=CCN1C2CCCC1CC(NC(=S)Nc1cccc(OC)c1)C2` (stereo unspecified), for which the GTP binding activity was 99%.

For `CCOC(=O)c1cnc2c(c(C)nn2CC)c1Cl`, the GTP binding activity is 96%.

Regarding `COc1cccc(C(=O)Nc2cccnc2)c1OC`, the GTP binding activity was 98%.

As to `CC(=O)Nc1ccc(S(=O)(=O)Oc2ccc(/C=N/N=C3/NC(=O)C(CC(=O)O)S3)cc2)cc1` (stereo unspecified), the GTP binding activity was 92%.

For `CCOC(=O)C1(CCOC)CCN(Cc2ccc(C(=O)OC)cc2)CC1`, the GTP binding activity was 98%.

With `C=CCOC(=O)C1=C(C)N=C2SCCC(=O)N2C1/C=C/c1ccccc1OC` (stereo unspecified), the GTP binding activity was 99%.

With `COc1ccc(S(=O)(=O)Nc2cccnc2)c(Cl)c1Cl`, the GTP binding activity was 93%.

Turning to `O=C1N/C(=N\N=C\c2ccco2)SC1Cc1ccc(F)cc1` (stereo unspecified), the GTP binding activity was 97%.

For `CCOc1ccc(NS(=O)(=O)c2cc(C)c(C)cc2C)cc1`, the GTP binding activity is 98%.

As to `c1csc(-c2nnc(COc3ccc4c(c3)OCO4)o2)c1`, the GTP binding activity was 96%.

`O=C(O)CC1S/C(=N\N=C/c2ccccc2O)N(c2ccc(O)cc2)C1=O` (stereo unspecified): the GTP binding activity is 97%.

Regarding `O=C1CN(C(=O)CN2C(=O)NC3(CCCCC3)C2=O)c2ccccc2N1`, the GTP binding activity was 98%.

For `Cc1ccc2c(Cl)c(C(=O)Nc3nn[nH]n3)sc2c1`, the GTP binding activity was 100%.

Take `CC(=O)NC1C(OCc2ccccc2)OC(COC(C)=O)C(OC(C)=O)C1OC(C)=O` (stereo unspecified): the GTP binding activity is 102%.

For the molecule `COc1cc(N/C=C2\CC(=O)NC(C)=C2C#N)cc(OC)c1OC`, the GTP binding activity is 102%.

For `COc1cc(C(=O)N2C(=O)c3cccc(N)c3C2=O)cc(OC)c1OC`, the GTP binding activity was 95%.

`O=C(/C=C\c1cn(-c2ccccc2)nc1-c1cccs1)N1CCOCC1`: the GTP binding activity was 103%.

With `O=C(c1ccncc1)c1ccc([N+](=O)[O-])cc1`, the GTP binding activity is 94%.

With `CCOCC(=O)Nc1ncc(S(=O)(=O)c2ccc([N+](=O)[O-])cc2)s1`, the GTP binding activity is 91%.

With `Cc1ccc(S(=O)(=O)N2CCN(C(=O)c3cccs3)CC2)cc1`, the GTP binding activity is 93%.

`CC(C)N(C)C(=O)CCc1nnc(CCc2c[nH]c3ccccc23)o1`: the GTP binding activity is 93%.

Regarding `CCSc1sc(CC)cc1C=O`, the GTP binding activity is 97%.

On to `COc1ccc(/C=N/Nc2ncnc3sc4c(c23)CCCC4)cc1O`, for which the GTP binding activity was 71% (active).

For `CN(CC(=O)NC1CCCC1)S(=O)(=O)c1cnc[nH]1`, the GTP binding activity is 104%.

Regarding `Cc1c(Cc2ccccc2)c(=O)oc2cc(OCC(N)=O)ccc12`, the GTP binding activity is 93%.

Turning to `CCOC(=O)CN1CCC(c2ccccc2)CC1`, the GTP binding activity was 98%.

In the case of `Cc1ccc(NC(=O)CSc2nc(CSc3ccc(C)cc3)cc(=O)[nH]2)cc1`, the GTP binding activity was 95%.

On to `CSc1ncccc1C(=O)N1CCCC(CCC(=O)NCc2ccccc2F)C1` (stereo unspecified), for which the GTP binding activity is 100%.

With `Nc1ccc(S(=O)(=O)Nc2nccc(/C=C/c3ccc(Br)s3)n2)cc1`, the GTP binding activity was 91%.

On to `Cc1cccc(C)c1N1CCN(S(=O)(=O)N2CCCCC2)CC1`, for which the GTP binding activity was 96%.

Consider `O=C(Nc1ccccc1F)c1ccccc1-c1ccccc1`, for which the GTP binding activity was 76% (active).

Regarding `S=C(Cc1ccc(Cl)cc1)N1CCOCC1`, the GTP binding activity was 94%.

Values taken from PubChem BioAssay AID759 (NMMLSC, 2007).
